Laboratory results from PubChem BioAssay (NCATS).
Results filed as inconclusive are left out. Some of the results follow. Where a call stands in place of a potency, no number is given. Active and inactive are the calls of the source. Calls follow the shape of the dose curve; as a rule, active = well fitted curve in the direction sought with a large enough effect; inconclusive = small, poorly fitted or top-dose-only effect, or another doubt; inactive = no such curve, though single readings can be large; an effect the other way counts as inactive or inconclusive.

How the values were obtained:
[1] = molecular target: ATPase family AAA domain-containing protein 5 (Homo sapiens) (UniProt Q96QE3); assay: qHTS screen for small molecules that inhibit ELG1-dependent DNA repair in human embryonic kidney (HEK293T) cells expressing luciferase-tagged ELG1: Hit Confirmation using MMS Stimulated ELG1 (AID 624249); also: nearly all actives have a fitted effect of over 60% in size; also: potency is read from the fitted curve at half-maximal effect
Method in brief: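 Luminescence read-out (Amplight) of an ELG1-luc reporter in HEK293T cells after 16 h of compound exposure under MMS stimulation at 10 µM final. Inhibition appears as reduced luciferase activity.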

[2] = qHTS screen for small molecules that inhibit ELG1-dependent DNA repair: Hit Confirmation with MMS Viability (AID 624251); also: potency is read from the fitted curve at half-maximal effect;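 also: viability read 16 h after compound addition; nearly all actives have a fitted effect of over 60% in size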
Method in brief: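 CellTiter-Glo viability of ELG1-luc HEK293T cells after 16 h with compound plus 10 µM MMS.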

[3] = molecular target: Luciferin 4-monooxygenase (Photinus pyralis) (UniProt P08659); assay: Biochemical firefly luciferase enzyme assay for NPC (AID 624030);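 also: purified P. pyralis luciferase at 10 nM with luciferin and ATP substrate; series mostly up to about 59 µM; nearly all actives have a fitted effect of over 70% in size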
Method in brief: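 Purified P. pyralis luciferase at 10 nM in 50 mM Tris Acetate (final), luminescence read within 5 minutes of enzyme addition to compounds. Activity normalised to PTC124 versus DMSO; concentration-response curves classed by r2, magnitude and activity.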

[4] = molecular target: Tumor susceptibility gene 101 protein (Homo sapiens) (UniProt Q99816); assay: qHTS Assay for Iinhibitors of HIV-1 Budding by Blocking the Interaction of PTAP/TSG101: Hit Validation (AID 651600); also: nearly all actives have a fitted effect of over 70% in size; also: potency is read from the fitted curve at half-maximal effect
Method in brief: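 Tsg101 binding domain 10 uM + FITC-PTAP peptide 50 nM (final), 10 mM HEPES pH 7.5/0.15 M NaCl/0.01% Tween 20/3 mM EDTA/0.1 mM TCEP; 20 min RT; FP read, FITC filters.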

Sequence of Luciferin 4-monooxygenase (Photinus pyralis) (P08659 whole entry, looked up): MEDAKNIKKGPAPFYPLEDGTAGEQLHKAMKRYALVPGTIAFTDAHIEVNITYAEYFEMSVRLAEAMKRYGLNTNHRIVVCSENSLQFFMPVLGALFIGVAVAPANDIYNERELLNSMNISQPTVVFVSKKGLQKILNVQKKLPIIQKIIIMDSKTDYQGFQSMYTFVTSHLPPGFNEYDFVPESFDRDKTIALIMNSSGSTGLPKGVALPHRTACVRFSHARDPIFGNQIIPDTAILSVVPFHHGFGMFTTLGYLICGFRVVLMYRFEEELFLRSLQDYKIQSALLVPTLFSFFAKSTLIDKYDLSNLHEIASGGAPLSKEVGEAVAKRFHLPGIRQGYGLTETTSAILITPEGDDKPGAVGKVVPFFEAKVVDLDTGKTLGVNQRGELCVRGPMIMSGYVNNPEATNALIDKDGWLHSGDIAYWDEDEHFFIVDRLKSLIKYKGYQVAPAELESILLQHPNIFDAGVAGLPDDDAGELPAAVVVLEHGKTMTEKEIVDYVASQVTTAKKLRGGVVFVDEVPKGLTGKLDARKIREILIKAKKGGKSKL
Sequence of ATPase family AAA domain-containing protein 5 (Homo sapiens) (Q96QE3 whole entry, looked up, the tested form may be a part): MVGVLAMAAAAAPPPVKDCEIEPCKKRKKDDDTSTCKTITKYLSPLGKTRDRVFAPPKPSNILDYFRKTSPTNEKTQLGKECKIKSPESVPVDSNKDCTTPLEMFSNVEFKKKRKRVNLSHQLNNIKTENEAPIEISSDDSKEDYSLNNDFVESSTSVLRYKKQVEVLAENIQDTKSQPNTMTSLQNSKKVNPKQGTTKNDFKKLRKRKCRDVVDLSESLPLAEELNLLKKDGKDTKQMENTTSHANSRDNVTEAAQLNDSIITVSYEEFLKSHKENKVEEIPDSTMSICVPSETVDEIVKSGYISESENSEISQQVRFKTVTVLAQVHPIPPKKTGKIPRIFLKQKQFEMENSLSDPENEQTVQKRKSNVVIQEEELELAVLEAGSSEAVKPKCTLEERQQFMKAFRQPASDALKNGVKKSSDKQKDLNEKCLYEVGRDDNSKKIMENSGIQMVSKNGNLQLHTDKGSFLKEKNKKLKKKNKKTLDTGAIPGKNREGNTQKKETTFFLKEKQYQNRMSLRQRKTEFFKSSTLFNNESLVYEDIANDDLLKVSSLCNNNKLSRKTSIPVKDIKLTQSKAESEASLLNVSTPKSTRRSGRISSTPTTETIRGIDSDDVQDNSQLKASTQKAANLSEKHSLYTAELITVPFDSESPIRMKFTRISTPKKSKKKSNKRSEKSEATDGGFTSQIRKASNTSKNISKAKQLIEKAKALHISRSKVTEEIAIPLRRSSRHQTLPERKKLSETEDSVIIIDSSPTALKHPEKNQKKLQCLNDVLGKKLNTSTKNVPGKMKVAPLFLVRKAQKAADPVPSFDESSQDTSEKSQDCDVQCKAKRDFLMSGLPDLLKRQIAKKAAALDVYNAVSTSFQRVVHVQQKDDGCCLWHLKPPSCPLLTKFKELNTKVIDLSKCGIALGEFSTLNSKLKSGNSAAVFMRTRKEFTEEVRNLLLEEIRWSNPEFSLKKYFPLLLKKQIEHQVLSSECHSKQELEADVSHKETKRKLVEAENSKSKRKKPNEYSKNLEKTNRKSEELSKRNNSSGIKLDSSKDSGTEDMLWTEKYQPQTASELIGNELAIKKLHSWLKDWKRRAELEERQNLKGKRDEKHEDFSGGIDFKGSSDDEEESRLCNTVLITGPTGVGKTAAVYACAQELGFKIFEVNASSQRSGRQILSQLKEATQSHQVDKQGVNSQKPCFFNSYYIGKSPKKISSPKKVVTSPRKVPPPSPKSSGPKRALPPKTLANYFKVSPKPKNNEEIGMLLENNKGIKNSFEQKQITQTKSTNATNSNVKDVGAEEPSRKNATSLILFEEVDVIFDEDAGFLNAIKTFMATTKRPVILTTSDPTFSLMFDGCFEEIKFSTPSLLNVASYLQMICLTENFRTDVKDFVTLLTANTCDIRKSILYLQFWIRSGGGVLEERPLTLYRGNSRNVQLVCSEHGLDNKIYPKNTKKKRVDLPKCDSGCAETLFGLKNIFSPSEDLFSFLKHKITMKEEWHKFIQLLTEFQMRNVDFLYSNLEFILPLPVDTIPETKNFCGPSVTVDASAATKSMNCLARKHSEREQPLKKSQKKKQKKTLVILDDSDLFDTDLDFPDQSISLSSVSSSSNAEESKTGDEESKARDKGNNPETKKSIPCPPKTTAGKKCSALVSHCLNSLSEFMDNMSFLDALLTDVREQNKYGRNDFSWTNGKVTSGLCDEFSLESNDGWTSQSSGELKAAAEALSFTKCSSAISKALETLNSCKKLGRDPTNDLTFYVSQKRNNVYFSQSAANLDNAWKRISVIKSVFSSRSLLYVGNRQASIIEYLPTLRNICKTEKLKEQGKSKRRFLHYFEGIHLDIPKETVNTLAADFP
Sequence of Tumor susceptibility gene 101 protein (Homo sapiens) (Q99816 whole entry, looked up, the tested form may be a part): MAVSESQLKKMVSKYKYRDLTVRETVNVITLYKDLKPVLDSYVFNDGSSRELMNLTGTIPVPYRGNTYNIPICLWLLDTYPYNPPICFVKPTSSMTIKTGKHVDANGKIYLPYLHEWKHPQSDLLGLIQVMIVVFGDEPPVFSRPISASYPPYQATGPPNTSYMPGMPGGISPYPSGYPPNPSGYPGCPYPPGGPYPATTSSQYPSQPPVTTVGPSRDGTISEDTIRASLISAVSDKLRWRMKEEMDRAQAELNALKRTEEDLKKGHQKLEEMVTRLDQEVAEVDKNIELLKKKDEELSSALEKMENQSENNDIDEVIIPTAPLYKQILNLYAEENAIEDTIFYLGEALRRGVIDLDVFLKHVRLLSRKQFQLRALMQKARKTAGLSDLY

CC(=O)c1c(C)n(-c2ccc(C)cc2)c2ccc(O)cc12
Potency [1]: inactive | Potency [2]: inactive

Cc1ccccc1NC(=O)CSc1nc2ccc(Nc3nc(N4CCOCC4)nc(N4CCOCC4)n3)cc2s1
Potency [2]: inactive

CO/N=C(\C(=O)N[C@@H]1C(=O)N2C(C(=O)[O-])=C(C[n+]3cccc4c3CCCC4)CS[C@H]12)c1csc(N)n1
Potency [3]: inactive

COc1ccc(CSc2nc(N3CCOCC3)c3c(c2C#N)CC(C)(C)OC3)cc1
Potency [1]: inactive | Potency [2]: inactive

CC(=O)NC(CCC(N)=O)C(=O)O (centres undefined)
Potency [3]: inactive

Cc1ccc(Nc2nc(N3CCOCC3)nc(N3CCOCC3)n2)cc1Cl
Potency [2]: inactive

COc1ccc(S(=O)(=O)Nc2ccc3oc(C)c(C(C)=O)c3c2)cc1
Potency [1]: 3.97 µM (active) | Potency [2]: 3.97 µM (active)

CN(CC1CCCO1)S(=O)(=O)c1ccc(C(=O)Nc2ccc(F)cc2)cc1 (centres undefined)
Potency [1]: 22.3 µM (active)

Cc1cc2oc(=O)cc(CN3CCN(S(=O)(=O)c4cccs4)CC3)c2cc1C(C)C
Potency [1]: 8.88 µM (active) | Potency [2]: 22.3 µM (active)

CC12CCC(C(=O)N3CCN(c4ncccn4)CC3)(c3nc4ccccc4nc31)C2(C)C (centres undefined)
Potency [2]: inactive

CCc1ccc(N(CC)c2ncnc3nc[nH]c23)cc1
Potency [1]: 17.7 µM (active) | Potency [2]: inactive

CC(C)(C)C(=O)c1sc2nc(-c3cccs3)cc(C(F)(F)F)c2c1N
Potency [4]: inactive

CCCCOC(=O)c1ccc(NC(=O)/C(C#N)=C/c2ccc(-c3ccccc3)o2)cc1
Potency [4]: inactive

O=S(=O)(Nc1cccc(-c2ccc(N3CCCCCC3)nn2)c1)c1cccc(F)c1
Potency [4]: inactive

CS(=O)(=O)c1ccc2nc(NC(=O)C3CCCCC3)sc2c1
Potency [1]: inactive | Potency [2]: inactive

Cc1ccc(N(Cc2ccc(C(=O)Nc3ccccc3C(=O)NCc3ccco3)cc2)S(C)(=O)=O)cc1C
Potency [2]: inactive

CCOC(=O)c1cccc(NC(=O)C2CCN(c3ncnc4c3nc3n4CCCCC3)CC2)c1
Potency [2]: inactive

CC(NC(CCc1ccccc1)C(=O)O)C(=O)N1CCCC1C(=O)O (centres undefined)
Potency [3]: inactive

COc1ccc(NC(=O)c2sc3nc(C)nc(N4CCN(c5ccccn5)CC4)c3c2C)c(OC)c1
Potency [2]: inactive

CN(C)c1ccnc2sc3c(=O)n(Cc4ccccc4)cnc3c12
Potency [2]: inactive

O=[n+]1c2c(n([O-])c3cc(F)c(N4CCCC4)cc31)CCC2
Potency [4]: 13 µM (active)

COc1ccc(NC(=O)C2CCC(CNc3c(N4CCCCC4)c(=O)c3=O)CC2)c(OC)c1 (centres undefined)
Potency [1]: inactive | Potency [2]: inactive
